Source: PubChem BioAssay (NCATS)
Inconclusive results are not listed. Active and inactive are the calls of the source. Calls follow the shape of the dose curve; as a rule, active = well fitted curve in the direction sought with a large enough effect; inconclusive = small, poorly fitted or top-dose-only effect, or another doubt; inactive = no such curve, though single readings can be large; an effect the other way counts as inactive or inconclusive.

Assays:
[1] = Cellular Toxicity (caspase-3) Hek293 (AID 664);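 also: cells exposed to compound for 16 h at 37 °C before readout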
In short: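 HEK293 cells in complete medium treated 16 h at 37 °C, then Caspase-Glo 3/7 luminescence read after 20 min at room temperature. Normalized to DMSO and 100 uM tamoxifen; AC50 from Hill fit of concentration-response.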

[2] = Cellular Toxicity (caspase-3) NIH 3T3 (AID 666);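 also: caspase signal read after 16 h compound exposure; 0% = DMSO basal and 100% = 100 µM tamoxifen stimulation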
In short: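 Mouse NIH 3T3 fibroblasts (1000/well) treated 16 h at 37 C; caspase-3/7 activity measured by Caspase-Glo 3/7 luminescence after 20 min. Normalized to DMSO and 100 uM tamoxifen; AC50 from Hill fits.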

[3] = Cellular Toxicity (caspase-3) Renal Proximal Tubule (AID 667); settings: renal proximal tubule cells; at 91.7 µM (top of the series), primary cells freshly taken from rat, solvent-only wells 0%, staurosporine 100% unless noted;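 also: cells exposed to compound for 16 hours at 37 °C before detection; 0% = DMSO basal and 100% = 10 µM staurosporine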
In short: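 In qHTS format, rat primary proximal tubule cells seeded at 1000 per well are exposed to compounds for 16 hours at 37 °C. An increase in Caspase-Glo 3/7 luminescence indicates caspase activation.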

[4] = target: Cytochrome P450 3A4 (Homo sapiens) (UniProt P08684); experiment: qHTS Assay for Inhibitors and Substrates of Cytochrome P450 3A4 (AID 884); also: % is scaled to controls: 0 for no effect and ±100 for the full control effect; nearly all actives have a fitted effect of over 50% in size
Chain of Cytochrome P450 3A4 (Homo sapiens) (P08684 whole entry, looked up): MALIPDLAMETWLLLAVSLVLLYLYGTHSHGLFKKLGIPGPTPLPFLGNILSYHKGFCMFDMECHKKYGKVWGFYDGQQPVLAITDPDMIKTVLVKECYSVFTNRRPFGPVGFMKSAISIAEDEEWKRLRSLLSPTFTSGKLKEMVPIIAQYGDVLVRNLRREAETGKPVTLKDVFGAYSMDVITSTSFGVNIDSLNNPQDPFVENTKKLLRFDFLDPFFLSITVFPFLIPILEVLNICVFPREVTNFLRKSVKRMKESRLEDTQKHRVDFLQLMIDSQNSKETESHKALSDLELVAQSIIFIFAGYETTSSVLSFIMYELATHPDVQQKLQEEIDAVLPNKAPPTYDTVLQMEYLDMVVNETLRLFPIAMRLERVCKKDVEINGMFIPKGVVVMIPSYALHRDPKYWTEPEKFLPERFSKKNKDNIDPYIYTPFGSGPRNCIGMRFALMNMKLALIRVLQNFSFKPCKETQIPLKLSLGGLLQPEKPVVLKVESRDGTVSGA
In short: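 20 nM human CYP3A4 with 25 uM Luciferin-PPXE (at KM) in 200 mM KPO4, preincubated 10 min with compound; NADPH regeneration started a 60 min RT reaction. Luciferin detected by luminescence, normalized to 57 uM ketoconazole as full inhibition.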

[5] = Cell Viability - LYMP2-001 (AID 921);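 also: 0% = DMSO only and full inhibition = tetraoctylammonium bromide control wells; nearly all actives have a fitted effect of over 70% in size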
In short: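 qHTS, 1536-well; lymphoblastoid cells, 24 hr compound, 37 C; ATP by CellTiter-Glo, 30 min RT; luminescence; Hill-fit AC50.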

[6] = MultiTox-Fluor Cytotoxicity Assay - LYMP1-001 - Dead Cells (AID 946)
In short: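 Cytotoxicity as increased dead-cell protease fluorescence (bis-AAF-R110, 485/520 nm), read 60 min after MultiTox-Fluor reagent. Human lymphoblastoid line exposed 16 h; Hill-fitted AC50, with DMSO as 0% and 15 uM tetraoctylammonium bromide as 100%.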

[7] = Cell Viability - LYMP1-002 - Assay at 16 hr (AID 948);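 also: 0% = DMSO alone and full effect = 92 µM tetraoctylammonium bromide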
In short: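 Acute cytotoxicity is scored as a concentration-dependent fall in intracellular ATP in a human lymphoblastoid line (LYMP1-002) after 16 hr compound exposure at 37 C, measured by luciferase luminescence.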

[8] = MultiTox-Fluor Cytotoxicity Assay - LYMP1-002 - Live Cells (AID 955); also: % is scaled to controls: 0 for no effect and ±100 for the full control effect
In short: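 Human lymphoblastoid LYMP1-002 cells, 2500/well, treated 16 h at 37 C in complete medium. Live-cell protease activity via GF-AFC fluorescence (Ex/Em 405/510) after 60 min reagent incubation; AC50 from Hill fits.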

[9] = MultiTox-Fluor Cytotoxicity Assay - LYMP1-002 - Dead Cells (AID 960); also: nearly all actives have a fitted effect of over 60% in size
In short: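 Human lymphoblastoid LYMP1-002 cells, 2500/well, treated 16 h at 37 C; dead-cell protease cleavage of bis-AAF-R110 read by fluorescence (485/520); normalized to DMSO and 15 uM tetraoctylammonium bromide; AC50 from Hill fit.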

[10] = MultiTox-Fluor Cytotoxicity Assay - LYMP1-003 - Dead Cells (AID 961); also: nearly all actives have a fitted effect of over 70% in size
In short: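 Dead-cell protease release, detected as bis-AAF-R110 fluorescence at 485/520 nm, was measured in LYMP1-003 cells after 16 h compound treatment at 37 C. AC50 values came from Hill-modeled qHTS curves normalized to DMSO (0%) and 15 uM tetraoctylammonium bromide (100%).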

[11] = MultiTox-Fluor Cytotoxicity Assay - LYMP1-003 - Live Cells (AID 962);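 also: 0% = DMSO only and full loss = 92 µM tetraoctylammonium bromide; cytotoxic hits lower the live-cell protease signal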
In short: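 LYMP1-003 lymphoblastoid cells, 2500/well in complete medium, treated 16 h at 37 C; live-cell protease cleavage of GF-AFC read by fluorescence (Ex/Em 405/510) after 60 min reagent; AC50 from Hill fits of concentration-response.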

[12] = Cell Viability - LYMP1-003 - Assay at 24 hr (AID 963);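 also: plate controls were DMSO only for no effect and tetraoctylammonium bromide positive control for full effect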
In short: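 Human lymphoblastoid LYMP1-003 cells, 2500/well, treated 24 h at 37 C in complete medium. Viability read as intracellular ATP by CellTiter-Glo luminescence after 30 min at room temperature; AC50 from Hill-equation fits of qHTS concentration-response.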

[13] = Cell Viability - LYMP2-003 (AID 965);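 also: cells exposed to compounds for 24 h before reading; 0% = DMSO only and full effect = 92 µM tetraoctylammonium bromide; nearly all actives have a fitted effect of over 50% in size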
In short: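 Acute cytotoxicity is scored as a concentration-dependent drop in intracellular ATP, measured by luciferase luminescence in human lymphoblastoid cells treated for 24 hours at 37 C. AC50 values derive from Hill-equation modelling.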

[14] = Cell Viability - LYMP2-004 (AID 966);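 also: plate controls were DMSO only for no effect and tetraoctylammonium bromide control for full effect; nearly all actives have a fitted effect of over 65% in size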
In short: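 Lymphoblastoid LYMP2-004 cells, 2500 per well, were preincubated for 5 hr and then treated with compound for 24 h at 37 C in complete medium. Viability was read as cellular ATP by CellTiter-Glo luminescence, and AC50 values were taken from Hill fits to concentration-response data.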

[15] = Cell Viability - LYMP2-005 (AID 967);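 also: plate controls were DMSO only for no effect and 92 µM tetraoctylammonium bromide control for full effect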
In short: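 qHTS viability screen in LYMP2-005 cells: 24 h at 37 C with compound, ATP luminescence via CellTiter-Glo, AC50 from Hill curves.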

[16] = Cell Viability - LYMP2-011 (AID 969);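 also: cells exposed to compound for 24 hours; 0% = DMSO only and full inhibition = 92 µM tetraoctylammonium bromide; nearly all actives have a fitted effect of over 60% in size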
In short: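 2500 cells/well in complete medium, compound-treated 24 h at 37 C. Viability read as intracellular ATP by CellTiter-Glo luminescence after 30 min at room temperature. AC50 from Hill fits of qHTS concentration-response data.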

[17] = Cell Viability - LYMP2-013 (AID 970);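 also: 0% = DMSO only and full inhibition = tetraoctylammonium bromide control; nearly all actives have a fitted effect of over 55% in size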
In short: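 Human lymphoblastoid LYMP2-013 cells, 2500/well, treated 24 h at 37 C in complete medium; viability as intracellular ATP by CellTiter-Glo luminescence after 30 min. AC50 from Hill fits of qHTS concentration-response.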

[18] = Cell Viability - LYMP2-015 (AID 971);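 also: 0% = DMSO only and full effect = 92 µM tetraoctylammonium bromide; nearly all actives have a fitted effect of over 55% in size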
In short: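 LYMP2-015 human lymphoblastoid cells (2500/well) in complete medium, compound-treated 24 h at 37 C; viability read as cellular ATP by CellTiter-Glo luminescence after 30 min at room temperature. AC50 from Hill-equation fits of qHTS concentration-response data.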

[19] = Cell Viability - LYMP2-019 (AID 973);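 also: 0% = DMSO alone and full effect = 92 µM tetraoctylammonium bromide; nearly all actives have a fitted effect of over 55% in size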
In short: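 Human lymphoblastoid LYMP2-019 cells (2500/well) preincubated 5 h at 37 C, then treated 24 h at 37 C in complete medium. Viability by CellTiter-Glo ATP luminescence after 30 min at room temperature; AC50 from Hill fits.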

[20] = Cell Viability - LYMP2-021 (AID 974);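 also: compound exposure lasts 24 hours at 37 °C; % is scaled to controls: 0 for no effect and ±100 for the full control effect; nearly all actives have a fitted effect of over 55% in size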
In short: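 Human lymphoblastoid LYMP2-021 cells, 2500/well in complete medium, treated 24 hours at 37 C. Intracellular ATP by CellTiter-Glo luminescence (30 min, RT); AC50 from Hill fits of concentration-response.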

[21] = Cell Viability - LYMP2-023 (AID 975)
In short: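 LYMP2-023 human lymphoblastoid cells, 2500/well, preincubated 5 hr at 37 C, then compound-treated 24 hr at 37 C in complete medium. CellTiter-Glo luminescence (ATP) after 30 min at room temperature; AC50 from Hill-equation fits; tetraoctylammonium bromide positive control.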

[22] = Cell Viability - LYMP2-025 (AID 976);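 also: plate controls were DMSO only for no effect and tetraoctylammonium bromide control for full effect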
In short: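 Human lymphoblastoid LYMP2-025 cells, 2500/well, exposed 24 h at 37 C in complete medium in 1536-well qHTS. Viability as cellular ATP by CellTiter-Glo luminescence; AC50 from Hill fits of concentration-response data.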

Brc1ccccc1
inactive: outcome [1] | outcome [2] | caspase-3 activation [3] -10.7% | Potency [4] | Potency [5] | Potency [6] | Potency [7] | outcome [8] | Potency [9] | Potency [10] | Potency [11] | Potency [12] | Potency [13] | Potency [14] | Potency [15] | Potency [16] | Potency [17] | Potency [18] | Potency [19] | Potency [20] | Potency [21] | Potency [22]
